The whole screen tested about 220,000 compounds, of which about 2,000 (0.91%) were called active. Another 2% or so got no clear call; they are omitted. Rule as the data show it: inconclusive = inhibition above about 80% without an active follow-up result; inactive = below that; test concentration not stated here. The list is a sample of the results. Potency and affinity values are given separately.
Experiment: M. tuberculosis H37Rv growth inhibitors, H37Rv strain (AID 1626);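 also: bacteria incubated seven days before Alamar blue readout; 0% = bacteria only wells and 100% = bacteria with antibiotic wells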
Details: stronger effect = higher value, concentration not given here

SMILES | inhibition
CC(C)c1cccc(C(C)C)c1OCCCCN1CCCC1 | 10.1% (inactive)
O=C(CCn1cccc1)N1CCc2ccccc21 | 6.64% (inactive)
Cc1ccc(NC(=O)COC(=O)C2=COCCO2)cc1 | 60.1% (inactive)
CC(C)(C)c1ccc(NC(=O)COC(=O)C2=COCCO2)cc1 | 74% (inactive)
CCOC(=O)c1ccccc1NC(=O)COC(=O)C1=COCCO1 | 71.3% (inactive)
CC(C)c1ccc(NC(=O)COC(=O)C2=COCCO2)cc1 | 78.6% (inactive)
NS(=O)(=O)c1ccc(NS(=O)(=O)c2ccc(NC(=S)Nc3ccccc3)cc2)cc1 | 7.44% (inactive)
CC(=O)C1=C(C)NC(=O)CC1c1ccc(F)cc1 (stereo not drawn) | -1.68% (inactive)
COc1cc([N+](=O)[O-])ccc1NC(=O)/C=C\C(=O)O | 2.65% (inactive)
COc1ccc(CC(=O)Nc2ccccc2N2CCCCC2)cc1OC | 6.94% (inactive)
Cn1cnnc1-c1cccc(NC(=O)c2cc(F)c(F)cc2Cl)c1 | -5.29% (inactive)
O=C(NC1CCCC1)C(c1ccccc1)N(Cc1ccco1)C(=O)Cc1cccs1 (stereo not drawn) | 2.16% (inactive)
O=C(CCn1c(=O)[nH]c2ccccc2c1=O)Nc1ccccc1 | -7.56% (inactive)
O=c1cc(C(F)(F)F)oc2c1ccc1ccccc12 | -2.31% (inactive)
O=c1cc(C(F)F)oc2c1ccc1ccccc12 | 1.35% (inactive)
COc1ccc(C(=O)C2CCCN(C(=O)c3cccnc3SC)C2)c(C)c1 (stereo not drawn) | -5.65% (inactive)
NS(=O)(=O)c1ccc(CCNCc2cccs2)cc1 | 1.78% (inactive)
COc1ccc(NC(=O)c2ccco2)cc1N | -14.7% (inactive)
CCOC(=O)C1C(=O)CC(C)(O)C(C(=O)OCC)C1c1ccc(SC)cc1 (stereo not drawn) | 9.27% (inactive)
COc1ccc(N2CSC3=C(C#N)C(c4cc(OC)c(OC)cc4OC)CC(=O)N3C2)c(OC)c1 (stereo not drawn) | 15% (inactive)
COc1ccc(OC)c(C2CC(=O)N3CN(c4ccccc4)CSC3=C2C#N)c1 (stereo not drawn) | 0.68% (inactive)
Cc1ccc(N2CSC3=C(C#N)C(c4cccs4)CC(=O)N3C2)cc1 (stereo not drawn) | 7.29% (inactive)
CCc1ccc(N2CSC3=C(C#N)C(c4cccs4)CC(=O)N3C2)cc1 (stereo not drawn) | 22.1% (inactive)
COc1cccc(C2CC(=O)N3CN(c4cccc(Cl)c4C)CSC3=C2C#N)c1OC (stereo not drawn) | -1.72% (inactive)
COc1ccc(N2CSC3=C(C#N)C(c4cc(OC)ccc4OC)CC(=O)N3C2)c(OC)c1 (stereo not drawn) | -0.31% (inactive)

SMILES | inhibition
CC(=O)OC(C)CS(=O)(=O)c1ccccc1 (stereo not drawn) | -4.77% (inactive)
CCN(c1cccc(C)c1)C(C(=O)Nc1ccc(OC)cc1)c1cc2c(cc1[N+](=O)[O-])OCO2 (stereo not drawn) | 1.06% (inactive)
Cc1ccc(C(=O)Nc2cccnc2)cc1[N+](=O)[O-] | -3.36% (inactive)
CCc1nc(SCc2cccnc2)[nH]c(=O)c1C | -4.49% (inactive)
COc1ccc(CN2C(=O)N(c3ccc(OC)cc3)C(=O)C2CC(=O)Nc2ccccc2)cc1 (stereo not drawn) | 6.5% (inactive)
CCCc1cc(=O)oc2c(CN3CCCC3)c(O)ccc12 | -6.61% (inactive)
CCCCN(C)C(=O)c1ccc(CS(=O)(=O)c2ccccc2C)o1 | -5.74% (inactive)
COC(=O)CN1C(c2ccccc2)=Nc2ccc(Cl)cc2C1c1ccccc1 (stereo not drawn) | 0.35% (inactive)
NNC(=O)CN1C(c2cccc(Cl)c2)=Nc2ccc(Br)cc2C1c1ccccc1 (stereo not drawn) | -2.26% (inactive)
COC(=O)CN1C(c2ccc(Cl)cc2)=Nc2ccc(Cl)cc2C1c1ccccc1 (stereo not drawn) | 79.4% (inactive)
COc1ccc(C2=Nc3ccc(C)cc3C(c3ccccc3)N2CC(=O)NN)cc1 (stereo not drawn) | -0.28% (inactive)
O=C1/C(=C/c2ccc(F)c(F)c2)CSc2sccc21 | 12.2% (inactive)
CCCCNS(=O)(=O)c1ccc2nc(-c3cccs3)cc(C(=O)NCC(OC)OC)c2c1 | 3.68% (inactive)
COc1ccc(NC(=O)NC23CC4CC(CC(C4)C2)C3)cc1OC | 25.7% (inactive)
COC(=O)c1ccc(Cl)c(NC(=O)NC23CC4CC(CC(C4)C2)C3)c1 | 2.38% (inactive)
CCOc1ccc(NC(=O)Nc2ccc(NC(C)=O)cc2)cc1 | -1.52% (inactive)
COC(=O)c1cccc(NC(=O)Nc2ccc(Cl)c(Cl)c2)c1 | 51.3% (inactive)
CCCc1cc(=O)oc2cc(C)cc(OCC(=O)O)c12 | -0.53% (inactive)
COC(CNC(=O)c1cc(-c2ccncc2)nc2ccc(S(=O)(=O)N3CCOCC3)cc12)OC | -0.15% (inactive)
CN(C)CCc1nn[nH]n1 | -3.39% (inactive)
COc1cc(NC(=O)c2ccc(F)cc2)c(OC)cc1Cl | 6.81% (inactive)
COc1ccc(NC(=O)c2c(F)c(F)c(F)c(F)c2F)cc1Cl | 0.77% (inactive)
COc1ccccc1N1CCN(Cc2nc(N)nc(Nc3ccc(C)cc3)n2)CC1 | 48.7% (inactive)
COc1ccc(Nc2nc(N)nc(CN3CCN(c4ccc(F)cc4)CC3)n2)cc1 | 2.63% (inactive)
COc1ccccc1N1CCN(Cc2nc(N)nc(Nc3ccccc3)n2)CC1 | -1.85% (inactive)

SMILES | inhibition
COc1cccc(N2CCN(Cc3nc(N)nc(Nc4ccccc4)n3)CC2)c1 | 0.52% (inactive)
CCOC(=O)c1ccc(NC(=S)Nc2cccc(N)n2)cc1 | 59.5% (inactive)
CCCNc1nc2c(c(=O)[nH]c(=O)n2C)n1Cc1cccc(Br)c1 | 1.4% (inactive)
CCOc1ccc(NC(=O)CN2C(=O)S/C(=C/c3cccn3C)C2=O)cc1 | 0.02% (inactive)
CCC(C)NC(=O)CCNS(=O)(=O)c1ccc(Br)cc1 (stereo not drawn) | -4.65% (inactive)
CCn1nccc1C(=O)Nc1nccs1 | -3.43% (inactive)
NS(=O)(=O)c1cccnc1Nc1cccc(C(F)(F)F)c1 | 3.67% (inactive)
c1ccc(Oc2nc(-c3cccnc3)nc3ccccc23)cc1 | 8.16% (inactive)
Cc1ccc(Oc2nc(-c3cccnc3)nc3ccccc23)c([N+](=O)[O-])n1 | 7.05% (inactive)
CCCC(=O)Nc1cc(C(=O)O)ccc1Sc1ccc(C)cc1 | -4.31% (inactive)
COC(=O)CCC(=O)NC(=S)Nc1cc(Cl)ccc1Cl | -5.76% (inactive)
O=C(CSCc1ccccc1)Nc1ccc2c(c1)C(=O)NC2=O | -3.24% (inactive)
N#C/C(=C\c1ccc([N+](=O)[O-])cc1)c1ccccn1 | 7.55% (inactive)
NC(CO)(CO)COCc1ccccc1 | 5.19% (inactive)
Cc1ccc(/C=C/C(=O)c2ccc(C)cc2)cc1 | 3.08% (inactive)
Cc1ccc(C(=O)/C=C/c2ccc(-c3ccc(C)cc3)o2)cc1 | 88.2% (inactive)
Cc1ccc(C(=O)/C=C\NCc2ccccc2)cc1 | 2.13% (inactive)
Cc1ccc(/C=C/C(=O)c2ccccc2)cc1 | 10.3% (inactive)
O=C(O)/C=C/c1ccccc1[N+](=O)[O-] | -15.1% (inactive)
O=C(/C=C/c1ccccc1[N+](=O)[O-])c1ccc(F)cc1 | 49.5% (inactive)
Cc1ccc(C(=O)/C=C/C(=O)O)cc1 | 1.06% (inactive)
O=C(/C=C/c1ccc(-c2ccccc2)o1)c1ccccc1 | 12.6% (inactive)
COc1ccc(-c2[nH]n(-c3ccc([N+](=O)[O-])cc3)c(=O)c2C=NCc2ccccc2)cc1 | -1.64% (inactive)
C=CCC1(NC(C)c2ccccc2)CCCCC1 (stereo not drawn) | -4.87% (inactive)
O=C(Nc1ccc(-c2noc(COc3ccccc3Cl)n2)cc1)c1ccco1 | 0.69% (inactive)

SMILES | inhibition
COc1cc(/C=C2/SC(=O)N(Cc3ccccc3Cl)C2=O)ccc1OCc1ccncc1 | 3.75% (inactive)
COCCNC(=O)C(c1ccncc1)N(C(=O)c1sc(C)nc1C)c1cccc(C)c1 (stereo not drawn) | -4.16% (inactive)
Cc1ccc(NC(=O)c2cc3c(=O)oc4ccc(C)cc4c3s2)nc1 | -3.16% (inactive)
Cc1ccc2c(c1)CC1(CN2C)C(=O)NC(=O)N(CCc2ccccc2)C1=O (stereo not drawn) | -6.53% (inactive)
Cc1oc(CC(C)C)cc1C(=O)Nc1cccc2ccccc12 | -8.7% (inactive)
Cn1c(=O)[nH]c(=O)c2c1nc(SCC(=O)Nc1ccccc1)n2Cc1ccccc1 | 4.62% (inactive)
CCn1c(-c2cccnc2Cl)nc2cc(Cl)c(Cl)cc21 | 13.1% (inactive)
CCOCCCn1c(=S)[nH]c2cc(C(=O)N3CCN(C)CC3)ccc2c1=O | -9.01% (inactive)
CCc1ccc(NC2CC(=O)N(CCc3ccc(OC)c(OC)c3)C2=O)cc1 (stereo not drawn) | 6.46% (inactive)
O=C(/C=C/NNC(=O)c1ccc(Cl)cc1)c1ccccc1 | 2.77% (inactive)
O=C(/C=C/Sc1ncn[nH]1)c1ccc(Cl)cc1 | 6.21% (inactive)
CCC(=O)NCCCc1nc(-c2ccccc2)no1 | -4.65% (inactive)
COc1ccccc1N1CCN(C(=O)Cn2nc3n(C)c4ccccc4n3c(=O)c2=O)CC1 | 0.2% (inactive)
COc1ccccc1NCC(=O)n1nc(C)cc1C | -3.99% (inactive)
O=C(CSc1nc2ccccc2o1)c1ccccc1 | 9.75% (inactive)
Cc1occc1-c1nnc(SCC(=O)Nc2ccccn2)o1 | 10% (inactive)
O=C(CSc1nc2ccccc2o1)Nc1ccccc1 | -0.33% (inactive)
O=C(CSc1nc2ccccc2o1)Nc1nncs1 | 2.93% (inactive)
COc1ccc(CCNC(=O)CSc2nc3ccccc3o2)cc1 | 96.4% (inactive)
Cc1ccc(-c2csc(NC(=O)CSc3nc4ccccc4o3)n2)cc1 | 65.3% (inactive)
CCS(=O)(=O)c1ccc2oc(SCC(=O)NCCc3ccccc3)nc2c1 | 3.18% (inactive)
Cc1occc1-c1nnc(SCC(=O)NCCc2ccccc2)n1Cc1ccccc1 | -7.81% (inactive)
Cc1ccc(NC(=S)Nc2cc(C)on2)cc1 | 4.76% (inactive)

Source: PubChem BioAssay AID1626 (SRMLSC, 2009)
